A selection: hits, their analogues and other compounds. The true share with any hit is near 27%.
CYP2C19 inh – inhibitors of human CYP2C19. P33261. 96,000 tested, 21% active. CYP2C19 Supersomes, luciferin-H EGE luminescence, 30 min. inhibition, % at 5 µM;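 active means CYP2C19 inhibition above a set limit at 5 µM in the primary screen, cut at about 50% in these data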
CYP2C9 activ – activators of human CYP2C9; P11712; recombinant CYP2C9, luciferin-H conversion, luminescence; stronger effect = higher value; factor 1 = untreated enzyme, 0 = blocked; activation factor at 5 µM; 96,000 tested, 1.4% active;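 active means activation factor of 2 or more for CYP2C9 at a 5 µM dose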
Cav32 inh – inhibitors of human Cav3.2 T-type calcium channel | AID 449739 | O95180 | Cav3.2-expressing cells, Fluo-4 calcium fluorescence FDSS; stronger effect = lower value | B-score at 10 µM | 100,000 tested, 4% active;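 active means single-dose well whose peak fluorescence ratio is a statistical outlier from its plate by either plate-standardised score or position-corrected B-score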
Target sequence (O95180 whole entry, looked up): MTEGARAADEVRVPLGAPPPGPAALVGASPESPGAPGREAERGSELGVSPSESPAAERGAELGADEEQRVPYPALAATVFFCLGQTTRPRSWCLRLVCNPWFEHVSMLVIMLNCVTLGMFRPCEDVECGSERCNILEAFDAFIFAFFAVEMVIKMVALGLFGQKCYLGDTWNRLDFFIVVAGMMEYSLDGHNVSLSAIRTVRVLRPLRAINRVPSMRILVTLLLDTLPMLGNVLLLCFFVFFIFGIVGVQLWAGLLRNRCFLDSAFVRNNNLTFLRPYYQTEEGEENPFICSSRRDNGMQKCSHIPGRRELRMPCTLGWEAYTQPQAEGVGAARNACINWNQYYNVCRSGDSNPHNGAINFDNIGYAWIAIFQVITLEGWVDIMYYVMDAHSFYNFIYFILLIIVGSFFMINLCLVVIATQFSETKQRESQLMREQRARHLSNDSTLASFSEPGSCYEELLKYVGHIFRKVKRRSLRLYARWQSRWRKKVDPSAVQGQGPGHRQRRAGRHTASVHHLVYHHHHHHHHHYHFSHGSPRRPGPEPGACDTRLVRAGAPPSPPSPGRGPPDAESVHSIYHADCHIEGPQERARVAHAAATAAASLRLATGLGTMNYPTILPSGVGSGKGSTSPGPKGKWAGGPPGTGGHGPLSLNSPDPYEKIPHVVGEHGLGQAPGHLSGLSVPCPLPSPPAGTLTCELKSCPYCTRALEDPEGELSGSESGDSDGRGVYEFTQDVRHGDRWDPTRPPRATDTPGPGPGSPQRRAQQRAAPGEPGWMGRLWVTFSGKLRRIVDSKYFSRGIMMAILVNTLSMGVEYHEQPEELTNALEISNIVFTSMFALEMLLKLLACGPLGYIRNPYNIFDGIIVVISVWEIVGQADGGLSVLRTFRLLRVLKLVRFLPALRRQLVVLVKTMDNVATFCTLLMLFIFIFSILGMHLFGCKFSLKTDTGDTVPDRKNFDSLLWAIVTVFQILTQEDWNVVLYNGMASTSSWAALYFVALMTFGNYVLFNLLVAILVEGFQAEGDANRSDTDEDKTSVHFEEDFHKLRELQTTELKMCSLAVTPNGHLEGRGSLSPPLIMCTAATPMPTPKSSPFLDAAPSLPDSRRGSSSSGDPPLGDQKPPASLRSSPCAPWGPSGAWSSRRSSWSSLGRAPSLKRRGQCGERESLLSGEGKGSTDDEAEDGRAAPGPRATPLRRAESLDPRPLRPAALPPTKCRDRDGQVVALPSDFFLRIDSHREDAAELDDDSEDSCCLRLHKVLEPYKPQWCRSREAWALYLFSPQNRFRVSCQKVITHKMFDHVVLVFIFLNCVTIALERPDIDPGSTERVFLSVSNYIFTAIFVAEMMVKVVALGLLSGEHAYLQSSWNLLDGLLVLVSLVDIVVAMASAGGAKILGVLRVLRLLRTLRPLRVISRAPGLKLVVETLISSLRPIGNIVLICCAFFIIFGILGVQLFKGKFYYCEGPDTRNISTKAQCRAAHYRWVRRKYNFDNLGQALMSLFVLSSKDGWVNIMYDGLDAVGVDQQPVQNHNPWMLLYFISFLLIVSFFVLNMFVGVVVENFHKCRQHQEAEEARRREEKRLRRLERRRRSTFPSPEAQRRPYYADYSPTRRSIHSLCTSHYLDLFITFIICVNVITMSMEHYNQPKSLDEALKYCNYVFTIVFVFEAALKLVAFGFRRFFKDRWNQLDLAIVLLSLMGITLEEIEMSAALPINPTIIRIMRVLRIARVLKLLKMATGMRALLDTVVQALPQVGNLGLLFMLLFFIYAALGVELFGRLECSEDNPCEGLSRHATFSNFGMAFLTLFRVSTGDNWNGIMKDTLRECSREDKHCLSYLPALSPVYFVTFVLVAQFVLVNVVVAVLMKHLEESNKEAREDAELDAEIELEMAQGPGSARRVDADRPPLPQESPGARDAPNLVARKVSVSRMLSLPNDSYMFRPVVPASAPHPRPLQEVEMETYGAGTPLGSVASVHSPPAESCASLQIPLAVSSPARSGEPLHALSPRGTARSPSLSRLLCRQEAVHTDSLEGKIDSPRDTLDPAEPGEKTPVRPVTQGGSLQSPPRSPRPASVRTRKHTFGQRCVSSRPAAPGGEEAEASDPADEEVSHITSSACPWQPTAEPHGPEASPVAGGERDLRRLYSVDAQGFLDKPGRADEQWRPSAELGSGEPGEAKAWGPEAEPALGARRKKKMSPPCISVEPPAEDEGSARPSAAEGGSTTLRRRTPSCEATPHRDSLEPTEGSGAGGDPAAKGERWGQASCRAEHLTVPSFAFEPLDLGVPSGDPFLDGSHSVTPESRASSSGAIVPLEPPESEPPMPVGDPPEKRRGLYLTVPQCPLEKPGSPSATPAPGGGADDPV
CYP2C9 inhib – inhibitors of human CYP2C9; P11712; CYP2C9 Supersomes, luciferin-H conversion, luminescence; inhibition, % at 5 µM; 96,000 tested, 20% active;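 active means blocking of liver enzyme CYP2C9 beyond about 50% at 5 µM, limit read from the data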
CYP2C19 activ – activators of human cytochrome P450 2C19; AID 1025; recombinant CYP2C19, luciferin-H EGE luminescence; stronger effect = higher value; 0 = fully inhibited enzyme, 1 = untreated enzyme; 96,000 tested, under 10 active; activation factor at 5 µM; P33261;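 active means activation factor of at least 2 at 5 µM in the primary screen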
A number is an active result; 0 = inactive; - = no result shown.

SMILES | CYP2C19 inh | CYP2C9 activ | Cav32 inh | CYP2C9 inhib | CYP2C19 activ
Nc1nnc(C(c2ccccc2)c2ccccc2)s1 | 0 | 0 | 0 | 0 | 0
CC(=O)NCC1=C(NC(C)=O)C2CC1C(C)(C)C2C (stereo not given) | 0 | 0 | - | 0 | 0
CCOC(=O)N1CCC(Nc2c(N3CCN(c4cccc(C(F)(F)F)c4)CC3)c(=O)c2=O)CC1 | 0 | 0 | 0 | 58 | 0
COc1ccc(CN(C(=O)Cc2cccs2)C(C(=O)NC2CCCC2)c2ccncc2)cc1 (stereo not given) | 80 | 0 | 0 | 67 | 0
CCOC(=O)CSc1nc2cc(OCC)ccc2cc1C#N | 0 | 0 | 0 | 0 | 0
COc1ccc(CCN(Cc2cccs2)S(=O)(=O)c2ccc(-n3cnnn3)c(OC)c2)cc1OC | 50 | 0 | 0 | 55 | 0
CC(=NCCCn1ccnc1)C1=C(O)c2ccccc2C1=O | 0 | 0 | 0 | 81 | 0
Cc1cccc(N2CCN(C(=O)c3ccc(CS(=O)(=O)c4ccccc4C)o3)CC2C)c1 (stereo not given) | 58 | 0 | -5.7 | 84 | 0
CS(=O)(=O)N(CC(=O)N1CCN(c2ccccc2)CC1)c1ccccc1Cl | - | - | 0 | - | -
O=c1c(C=Nc2ccc(Oc3ccccc3)cc2)c[nH]n1-c1cccc(Cl)n1 | 0 | 0 | 0 | 0 | 0
CC(=O)c1sc(Nc2nc(C)cc(C)n2)nc1C | 0 | 0 | 0 | 73 | 0
Cc1nn(-c2ccccc2)c2sc(C(=O)NC3CC3)cc12 | 0 | 0 | 0 | 51 | 0
Cc1ccc2c(c1)c(=O)c1c3n2CCN(C(=O)CCl)C3CC1 (stereo not given) | 0 | 0 | - | 0 | 0
CCn1c(Sc2nc(C)nc3scc(-c4cccs4)c23)n[nH]c1=O | 57 | 0 | 0 | 58 | 0
O=C(CCCOc1ccccc1)N1CCN(c2ccc(F)cc2)CC1 | 77 | 0 | -7.8 | 0 | 0
CCCCn1c(SCC(=O)c2ccc3c(c2)OCCO3)nnc1-c1ccoc1C | 96 | 0 | 0 | 90 | 0
CON(c1nc(N(C)C)nc(N(C)C)n1)S(=O)(=O)c1ccccc1Cl | 0 | 0 | 0 | 0 | 0
Cc1csc(NC(C)c2nc3cc(C(F)(F)F)ccc3n2CCCO)n1 (stereo not given) | - | - | 0 | - | -
Cc1ccc(C2CC(C(F)(F)F)n3nc(C(=O)NCC4CCCO4)cc3N2)cc1 (stereo not given) | 0 | 0 | 0 | 58 | 0
O=C(COC(=O)CCCSc1nc2ccccc2[nH]1)NC(=O)NC1CCCC1 | 0 | 0 | 0 | 0 | 0
O=C(c1cccs1)N1CCN(S(=O)(=O)N2CCCCC2)CC1 | 0 | 0 | 0 | 0 | 0
CCSCCOC(=O)C1=C(C)NC(=O)NC1c1cc(OC)ccc1OC (stereo not given) | 0 | 0 | 0 | 0 | 0
N#Cc1c(-c2ccco2)nc(SCC(=O)Nc2cccc(Cl)c2)[nH]c1=O | 60.5 | 0 | 0 | 99.0 | 0
COc1ccc(Br)c(C(=O)Nn2c(C)nc3ccccc3c2=O)c1 | 0 | 0 | 0 | 53.9 | 0
O=C(CSc1nnc(COc2ccc3c(c2)CCCC3)o1)Nc1ccc(F)cc1 | 0 | 0 | 0 | 0 | 0
SMILES | CYP2C19 inh | CYP2C9 activ | Cav32 inh | CYP2C9 inhib | CYP2C19 activ
COc1cc2c(cc1OC)CN(C(=O)CC1CC3CCC1C3)CC2 (stereo not given) | 0 | 0 | 0 | 0 | 0
N#CCC(=O)NN=C1CCCCCCCCCCC1 | 0 | 0 | 0 | 0 | 0
COc1ccc(OC(=O)c2cn(C)nc2C(F)(F)F)cc1 | 61 | 0 | 0 | 0 | 0
CC(C)CC(OC(=O)c1cccs1)C(=O)NCc1cccs1 (stereo not given) | 95.3 | 0 | 0 | 92.2 | 0
C/C=C(\C)CN1CCN(c2ccc(C)cc2)CC1 | 85.9 | 0 | 0 | 0 | 0
COc1cc(S(=O)(=O)NC2CCCCC2C)ccc1Cl (stereo not given) | 97.1 | 0 | 0 | 0 | 0
COc1ccc(-c2nnc(SCC(=O)c3ccc(C)o3)o2)cc1 | - | - | 0 | - | -
O=C(CCc1ccc(S(=O)(=O)N2CCOCC2)cc1)Nc1nccs1 | 0 | 0 | 0 | 0 | 0
Cc1ccc(Cl)cc1Nc1nc(-c2sc(NC(=O)c3ccco3)nc2C)cs1 | 0 | 0 | 0 | 57 | 0
CCOc1ccc(S(=O)(=O)n2nnc3ccccc32)cc1C(C)C | 0 | 0 | 0 | 0 | 0
CN1CCNC(=O)C1CC(=O)O (stereo not given) | 0 | 0 | 0 | 0 | 0
O=C1c2ccccc2NC(c2ccc(O)cc2)N1Cc1ccco1 (stereo not given) | 0 | 0 | 0 | 60.0 | 0
Cc1ccc(S(=O)(=O)N2CCCC2c2nc3ccccc3s2)cc1 (stereo not given) | 0 | 0 | 0 | 0 | 0
CO/N=C(/CS(=O)c1ccc(Br)cc1)c1ccc(OC)cc1 (stereo not given) | 100.0 | 0 | 0 | 87.6 | 0
CC(C)OCCCNC(=O)c1ccc(NS(C)(=O)=O)cc1 | 0 | 0 | 0 | 0 | 0
O=C(CNS(=O)(=O)c1ccc(Br)cc1)N1CCN(c2ccc(F)cc2)CC1 | - | - | -7.8 | - | -
FC(F)(F)c1cccc(-n2cccc2/C=N/n2cnnc2)c1 | 0 | 0 | 0 | 0 | 0
CCOC(=O)c1oc2cccc(O)c2c1CN1CCOCC1 | 60.3 | 0 | 0 | 0 | 0
NC(=O)c1c(NC(=O)CSc2nnc(Cc3ccccc3)n2Cc2ccco2)sc2c1CCC2 | 0 | 0 | 0 | 63.6 | 0
CC1=NOC(=O)/C1=C/c1ccc(N(C)C)cc1 | 0 | 0 | 0 | 0 | 0
Cc1sc2ncn(CC(=O)NCc3ccccn3)c(=O)c2c1S(=O)(=O)N1CCOCC1 | - | - | 0 | - | -
CCCCOc1ccc(C(=O)C(CN2CCOCC2)c2ccccc2)cc1 (stereo not given) | - | - | 0 | - | -
CCCC1=C(C(=O)OCC)C(c2ccc(F)cc2)n2ncnc2N1 (stereo not given) | 55 | 0 | 0 | 76 | 0
COc1ccccc1NC(=O)C(C)NS(=O)(=O)c1ccc(Cl)cc1 (stereo not given) | 74 | 3.4 | 0 | 0 | 0
CSc1nnc2c3ccccc3n(CCc3ccccc3)c2n1 | 61 | 0 | 0 | 0 | 0
SMILES | CYP2C19 inh | CYP2C9 activ | Cav32 inh | CYP2C9 inhib | CYP2C19 activ
O=C(O)C1C2C=CC(C2)C1C(=O)OCc1ccccc1 (stereo not given) | 0 | 0 | 0 | 0 | 0
c1ccc(-c2nnc(SCCC3OCCCO3)o2)cc1 | 0 | 0 | - | 0 | 0
CCOC(=O)CSC1=NC(=O)/C(=C\c2ccc(Cl)cc2)S1 | 0 | 0 | 0 | 0 | 0
COc1ccc(C(=O)Nc2cccc(-c3nnc(-c4ccco4)o3)c2)cc1 | 0 | 0 | 0 | 59.7 | 0
CN1CCC(N(C)C(=O)CCc2nc3ccccc3c(=O)[nH]2)CC1 | 0 | 0 | 0 | 0 | 0
O=C(NCC1CC1)C1CCCN(S(=O)(=O)c2ccc(-n3cnnn3)cc2)C1 (stereo not given) | 0 | 0 | 0 | 0 | 0
COC(=O)c1ccccc1NC(=O)C1CCCC1 | 57 | 0 | 0 | 0 | 0
Cc1ccc2c(c1)N(CC(=O)NCc1ccco1)C(=O)CO2 | - | - | 0 | - | -
CCn1c(SCc2nc3ccccc3nc2C)nnc1-c1cccs1 | 92.6 | 0 | 0 | 0 | 0

Screening data as filed in PubChem BioAssay.
